Laboratory results reported in PMC4336329 (PLoS ONE, 2015).
About 14,000 (4.5%) of roughly 310,000 compounds showed an effect of 50% or more. Effects have a minus sign here. The full list was thinned out, with strong results kept by preference.

These compounds were tested against human ether-à-go-go-related gene (hERG) potassium channel (human, UniProt Q12809) (assay: primary screen, population patch clamp on CHO cells stably expressing hERG; higher = less effect of the substance).
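Further: peak tail current of the secondary pulse compared with the same well before compound.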

human ether-à-go-go-related gene (hERG) potassium channel, sequence (Q12809 whole entry, looked up): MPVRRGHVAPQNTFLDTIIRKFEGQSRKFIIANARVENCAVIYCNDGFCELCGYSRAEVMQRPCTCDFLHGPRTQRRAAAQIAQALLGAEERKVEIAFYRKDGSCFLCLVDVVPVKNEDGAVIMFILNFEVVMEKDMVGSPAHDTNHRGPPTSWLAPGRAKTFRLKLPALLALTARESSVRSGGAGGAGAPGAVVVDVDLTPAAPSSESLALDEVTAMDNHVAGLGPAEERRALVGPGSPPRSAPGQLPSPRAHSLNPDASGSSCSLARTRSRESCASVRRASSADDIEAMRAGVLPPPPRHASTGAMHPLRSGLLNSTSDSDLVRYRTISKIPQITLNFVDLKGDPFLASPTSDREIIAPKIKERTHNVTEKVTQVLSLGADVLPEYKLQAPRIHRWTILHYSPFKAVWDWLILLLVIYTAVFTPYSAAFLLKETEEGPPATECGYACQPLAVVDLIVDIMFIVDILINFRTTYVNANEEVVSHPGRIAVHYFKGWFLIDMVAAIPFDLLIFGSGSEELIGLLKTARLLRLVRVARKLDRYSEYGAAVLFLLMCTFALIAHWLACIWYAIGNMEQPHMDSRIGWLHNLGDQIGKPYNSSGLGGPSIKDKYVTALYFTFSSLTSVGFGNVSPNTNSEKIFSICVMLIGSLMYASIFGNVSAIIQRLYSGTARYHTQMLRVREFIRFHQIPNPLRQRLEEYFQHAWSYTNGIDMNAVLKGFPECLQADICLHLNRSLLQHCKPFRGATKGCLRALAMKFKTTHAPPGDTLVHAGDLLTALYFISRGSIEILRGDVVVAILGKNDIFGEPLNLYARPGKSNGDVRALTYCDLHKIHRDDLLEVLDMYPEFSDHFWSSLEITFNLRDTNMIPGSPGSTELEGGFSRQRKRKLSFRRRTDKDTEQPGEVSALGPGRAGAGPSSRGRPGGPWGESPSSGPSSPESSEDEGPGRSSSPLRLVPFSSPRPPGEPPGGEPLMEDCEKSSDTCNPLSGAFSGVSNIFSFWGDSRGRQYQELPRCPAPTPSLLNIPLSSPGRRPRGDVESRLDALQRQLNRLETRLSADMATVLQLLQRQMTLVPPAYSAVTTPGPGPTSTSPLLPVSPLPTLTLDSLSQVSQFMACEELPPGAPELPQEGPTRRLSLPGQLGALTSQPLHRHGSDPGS

Structure (SMILES)	hERG current change (%, negative = inhibition) at 10uM [%]
COc1ccc(-c2ncc(CN3CCC(CO)(Cc4cccc(OC)c4)CC3)cn2)cc1	-4.79
O=C(CCC1N=C2c3ccccc3N=C(SCc3ccccc3Cl)N2C1=O)NCc1ccco1 (stereo not drawn)	-32.4
COc1ccc(N2CCN(C(CNC(=O)C(C)(C)C)c3cccnc3)CC2)cc1 (stereo not drawn)	-36.7
COc1ccc(N2CC(C(=O)Nc3nc(-c4ccccc4)c(C(C)=O)s3)CC2=O)c(OC)c1 (stereo not drawn)	-0.242
Cc1ccc(-n2c(=O)c(C#N)cc3c(=O)n4cccc(C)c4nc32)cc1	1.03
OC(CNCc1ccccn1)c1ccccc1 (stereo not drawn)	-3.94
COc1ccc(C(=O)NCCS(=O)(=O)NCCc2ccccc2)cc1	-13.2
CC1(C)CCCC(C)(C)N1CC(O)COCCOc1ccc(Br)cc1.Cl (stereo not drawn)	-67.5
Cc1cc(N2CCC(C)CC2)nc(-n2nc(C)cc2C)n1	-30.3
CCOc1ccc(-c2cc(C)[n+](CCN3CCOCC3)c(-c3ccc(OCC)cc3)c2)cc1.[O-][Cl+3]([O-])([O-])[O-]	-41.4
CCCCC(=O)Nc1ccc(C(=O)Nc2ccc(OC)cc2[N+](=O)[O-])cc1	-8.04
Cc1cc(C)cc(N(CC(=O)N2CCOCC2)S(=O)(=O)c2ccccc2)c1	-56.1
COc1ccc(N2CCN(c3nc4c(c(=O)[nH]c(=O)n4C)n3Cc3cccc(C)c3)CC2)cc1	-14.2
COc1cc(CNC(C)(C)CO)cc(Br)c1OCc1ccccc1.Cl	-17.2
Cc1noc(C)c1CSCC(=O)N(CCC(C)C)c1c(N)n(Cc2ccccc2)c(=O)[nH]c1=O	21.4
CCN(CC(=O)Nc1ccc(OC(F)F)cc1)C1CCCCC1	-73.5
CC(=O)c1cc(Cl)ccc1OCc1cccc(S(=O)(=O)N2CCOCC2)c1	-68.9
COc1ccc(OCCCN2CCc3ccccc3C2)cc1.Cl	-47.5
COc1cc(S(=O)(=O)N(Cc2ccccc2)Cc2ccccn2)ccc1-n1cnnn1	2.81
CCN(CC)C(=O)CSc1nnc(SCc2ccc(Cl)cc2)s1	-3.44
CN1CCN(C(=O)CCn2c(=O)c3cccn3c3cccnc32)CC1	8.62
COc1ccc(CC(=O)Nc2sc3c(c2C#N)CC(C)(C)NC3(C)C)cc1OC	-3.63

Structure (SMILES)	hERG current change (%, negative = inhibition) at 10uM [%]
O=C(CNC(=S)N(CCCN1CCOCC1)Cc1cccs1)NCCCN1CCOCC1	15.1
OCC1CCCN(c2nc(CN3CCCCC3)nc3scc(-c4ccccc4)c23)C1 (stereo not drawn)	-63.7
Cc1ccccc1C1N(c2nccs2)C(=O)C2CCCN21 (stereo not drawn)	-62.5
CC1(C(=O)CSc2nc3ccccc3[nH]2)CCC(=O)O1 (stereo not drawn)	-70.8
CCOC(=O)Cn1c(Br)nc2c1c(=O)[nH]c(=O)n2C	-58
Cc1ccc2c(c1)N(CCC(=O)NCCCN1CCCC1)C(=O)CO2	12.7
O=C(NC1CCCCC1)c1ccc(S(=O)(=O)N2CCOCC2)cc1	-2.69
Br.CCCn1c(=N)n(CC(=O)c2ccc(OCC(=O)OC)cc2)c2ccccc21	-52.7
Cc1cccc(-c2cc3nc(C)cc(NCCCN(C)C)n3n2)c1	-38.1
COc1ccc(SC[C@H](CC(C)C)N2CCN(C)CCC2=O)cc1	-36.3
CCN1CCN(c2cc(C)c3cc(NC(=O)c4cnccn4)ccc3n2)CC1	-16.2
CCCCN(C(=O)c1cccc(S(=O)(=O)N2CCCC2)c1)c1c(N)n(CCC)c(=O)[nH]c1=O	4.89
O=C1N=C(N2CCN(c3cccc4ccccc34)CC2)S/C1=C/c1cccs1	11.9
CC(Cc1ccsc1)NCc1cn[nH]c1-c1ccc(F)cc1F (stereo not drawn)	-66.3
Cc1nnc(C)c2c(C)n(C(C)c3ccccc3)c(C)c12 (stereo not drawn)	-20.7
C/C=C/c1ccc(OCCOc2cccc3cccnc23)c(OC)c1	20.3
CCN(CC)C(=O)N1CCN(C(=O)N2CCOCC2)CC1	29.8
COCCOC(=O)C1=C(C)OC(N)=C(C#N)C1c1ccc2c(c1)OCO2 (stereo not drawn)	-0.292
Cc1ccc(NC(=O)CCn2cnc3ccccc3c2=O)c(C)c1	6.65
CN(C)CCCN(C(=O)c1nc2ccccc2s1)c1nc2ccc(F)cc2s1.Cl	4.17
COC(=O)C1CN(C(=O)COc2ccc(Cl)cc2Cl)c2ccccc2O1 (stereo not drawn)	-2.51
CCOC(=O)N1CCN(C(=O)Cn2cc3c(n2)CCCC3)CC1	-72.4

Structure (SMILES)	hERG current change (%, negative = inhibition) at 10uM [%]
COc1ccc(-n2cnnc2SCC(=O)NC2CCS(=O)(=O)C2)cc1 (stereo not drawn)	8.52
O=C(O)C(=O)O.c1ccc(CNc2nc(CN3CCOCC3)nc3scc(-c4ccccc4)c23)cc1	-20.6
CCOc1ccc(-n2c(=O)cc(N3CCN(c4ccc(F)cc4)CC3)[nH]c2=O)cc1	9.15
CCOC(=O)C(CC)Sc1nc2c(c(=O)[nH]c(=O)n2C)n1C/C=C(/C)Cl (stereo not drawn)	-82
CCc1ccc2nc(N=C(N)N)nc(C)c2c1	-14.3
Cc1nc(N2CCN(Cc3ccccc3)CC2)c(C#N)c2c1COC(C)(C)C2	-5.21
CC(=O)Nc1ccc(CN2CCCCCCC2)cc1	-4.11
C[C@]12CC[C@@H](O)C[C@@H]1CC[C@@H]1[C@@H]2CC[C@]2(C)C(=O)CC[C@@H]12	5.99
CCN(CCCNC(=O)c1[nH]c(C)c(C(C)=O)c1C)c1cccc(C)c1	-18.2
O=C(c1ccc(S(=O)(=O)N2CCCC2)cc1)N1CCN(Cc2ccc3c(c2)OCO3)CC1	-28
O=S(=O)(N1CCOCC1)N1CCCN(S(=O)(=O)N2CCOCC2)CC1	5.76
Cc1ccc(Cn2c(=O)c3ccccc3n3c(CCC(=O)O)nnc23)cc1	10.9
COC(=O)c1ccc(NC(=O)CSc2nc(N)c(NC(=O)c3ccc(Br)o3)c(=O)[nH]2)cc1	20.8
COc1ccc(S(=O)(=O)N2CCN(c3ccccc3OC)CC2)cc1C(=O)N1CCCCC1	7.51
COc1cccc(OC)c1OCCNCCO	21.5
Cc1ccccc1CN1C[C@@H]2C[C@@H](c3cn(C)nc3-c3ccccc3)N3CCC[C@@]23C1=O	3.15
CCOC(=O)Nc1sc2c(c1C(N)=O)CCC(C)C2 (stereo not drawn)	16.4
CCn1c(SC)nnc1-c1ccc(S(=O)(=O)N2CCCCC2)cc1	-12.1
O=C1CC(c2ccco2)CC(O)=C1C=NCCN1CCN(C(=O)Nc2ccc(Cl)cc2)CC1 (stereo not drawn)	-66.4
O=C(/C=C/c1ccccc1)N1CCN(c2ccc([N+](=O)[O-])c(N3CCOCC3)c2)CC1	-54.3
CCOC(=O)C1CCN(C(=O)c2cccc(S(=O)(=O)N3c4ccccc4CC3C)c2)CC1 (stereo not drawn)	-35.7
COc1cc2c(cc1OC)CN(C(=O)/C=C/c1cccc([N+](=O)[O-])c1)CC2	-31.2

Structure (SMILES)	hERG current change (%, negative = inhibition) at 10uM [%]
Nn1c(SCC(=O)Nc2c(F)cc(F)cc2Br)nnc1C1CCCCC1	3.21
COCCNc1cc(C)nc2ccccc12.Cl	-10.8
O=C(Nc1ccc(Br)cc1)C1CCCN(C2=NS(=O)(=O)c3ccccc32)C1 (stereo not drawn)	-29.1
C=CCn1cccc(C(=O)Nc2ccc(SC)cc2)c1=O	-15
CCOC(=O)N1CCC(=NNc2ccc(S(N)(=O)=O)cc2[N+](=O)[O-])CC1	-11.8
COc1ccc(CC(=O)Nc2cc(S(=O)(=O)N3CCOCC3)ccc2N2CCOCC2)cc1	0.344
O=C1CSC(c2ccc(Cl)cc2)N1C1CCCCC1 (stereo not drawn)	-14.4
C=CCc1cc(Cl)ccc1OCCN(C)C.O=C(O)C(=O)O	-42
O=C(Nc1ccccc1)c1ccccc1N=Cc1ccccc1O	2.2
CCCCc1cc(=O)oc2c(C)c(OCC(=O)N3C[C@H]4C[C@@H](C3)c3cccc(=O)n3C4)ccc12	-60
CC(=O)c1cccc(NC(=S)NC(=O)c2cccc(Cl)c2)c1	-3.58
CCOc1ccc(NC2=NCC(=O)N2Cc2cccs2)cc1.Cl	-1.9
O=C(CCN1CCCCC1)c1ccc2c(c1)OCO2	-0.169
O=C(c1ccccc1F)N1CCCC(C(=O)N2CCc3ccccc3C2)C1 (stereo not drawn)	-8.64
C=CCn1c(C)cc(C(=O)COC(=O)c2cncc(Br)c2)c1C	-55.9
OCCNc1nc(OCC(F)(F)F)nc(N2CCN(C34CC5CC(CC(C5)C3)C4)CC2)n1	-37.9
COCCOc1cc(N)c(Cl)cc1Cl	15.5
CCOc1ccc(N2C(=O)CC(NCCNc3ccc(C(=O)c4cccs4)cc3)C2=O)cc1 (stereo not drawn)	-71.5
N#Cc1cccc(S(=O)(=O)NCC(=O)NCc2ccc3c(c2)OCO3)c1	5.51
Cc1ccc(SCC(=O)Nc2cccc(C(=O)NC(C)(C)C)c2)cc1	4.17
O=C(NCc1cccc(Cl)c1)C1CCCN(c2ncnc3c2nc2n3CCCCC2)C1 (stereo not drawn)	-73.5
